Assay results from PubChem BioAssay AID488890 (Southern Research Specialized Biocontainment Screening …, 2010).
The whole screen tested about 320,000 compounds, of which about 1,300 (0.41%) were called active. Roughly 3% stayed inconclusive and do not appear here. No rule for the calls is given here. The list is a sample of the results. Measured potencies and affinities stand elsewhere.

Assay: growth inhibition of non-replicating M. tuberculosis (AID 488890);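 also: plate controls were DMSO cells for no effect and high antibiotic wells for full effect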
Settings: Mycobacterium tuberculosis non-replicating, at 25 µM, stronger effect = higher value

Structure (SMILES)	inhibition [%]
Cc1cccc(NC(=O)c2cccc(Cn3cc(Br)c([N+](=O)[O-])n3)c2)c1C	-0.16
O=C(NCc1cccnc1)c1ccc([N+](=O)[O-])o1	62.8
COc1ccccc1NC(=O)c1ccc(-c2ccccc2[N+](=O)[O-])o1	25
Cc1ccccc1Cn1nnc(C(=O)Nc2cccc(C)c2C)c1N	26
Cc1cccc(NC(=O)COC(=O)c2ccc([N+](=O)[O-])o2)c1C	61.9
Cc1cccc(NC(=O)c2ccco2)c1C	-14.2
COc1cc(NC(=O)c2ccc([N+](=O)[O-])o2)ccc1NC(=O)c1ccco1	66.5
Cc1ccc(CNC(=O)c2ccc(Br)o2)cc1	71.9
O=C(NCc1ccccc1)c1cc[n+](Cc2ccccc2)cc1	-1.18
Cc1ccc(C(C)(C)NC(=O)C2CCC(=O)N(C3CCCCCC3)C2)cc1 (stereo not drawn)	8.48
Cc1ccccc1CC(=O)N1CCN(S(=O)(=O)c2cccs2)CC1	-18.2
O=C(Cc1ccccc1)NC(c1ccco1)c1c(O)ccc2ccccc12 (stereo not drawn)	11.6
O=C(NCc1ccccc1)C1=C[C@@H](c2csc3ccccc23)C[C@@H](OCCCCO)O1	-6.19
NC(=O)c1cc(S(=O)(=O)N2CC=C(c3ccccc3)CC2)cs1	-1.59
N#CCc1ccc(NC(=O)CSc2nnc(C3CC3)n2C2CC2)cc1	-7.07
CC(=O)OCC(=O)Nc1ccc(SC(F)F)cc1	-17.3
COc1ccc(CNC(=O)N2CCN(c3cccc(C)c3C)CC2)cc1OC	47.1
Cc1ccc2nc(-c3ccncc3)cc(C(=O)N3CCC4(CC3)OCCO4)c2c1	8.38
O=C(CSc1ncn(-c2ccccc2)n1)Nc1nccs1	12.5
Cc1cc(OC2CCCCC2)nc(-c2ccccc2O)n1	0.01
C=C1CCC[C@]2(C)C[C@H]3OC(=O)C(CNC(CC)CO)[C@H]3CC12 (stereo partly drawn)	34.3
O=C(Nc1nccs1)c1ccc(N2C(=O)C3CCCCC3C2=O)cc1 (stereo not drawn)	6.17
O=C(Nc1ccc(Cc2ccncc2)cc1)c1ccc(Br)o1	-2.73
Cc1c([N+](=O)[O-])cc(C(=O)Nc2ccc(Cc3ccncc3)cc2)cc1[N+](=O)[O-]	59.9

Structure (SMILES)	inhibition [%]
O=C(NC12CC3CC(CC(C3)C1)C2)c1ccc(-c2ccc(Cl)cc2)o1	64.3
O=C(NC12CC3CC(CC(C3)C1)C2)c1ccc([N+](=O)[O-])cc1	74.3
O=C(Nc1cccc(NC(=O)c2ccccc2Cl)c1)c1ccc([N+](=O)[O-])o1	8.06
O=C(COC(=O)c1ccc([N+](=O)[O-])o1)Nc1cccc2ccccc12	71.3
Cc1cc(C)nc(NC(=O)c2ccc([N+](=O)[O-])o2)n1	70.5
Cc1ccc(C(=O)Nc2cccc3ccccc23)o1	26.4
O=C(NCCCN1CCN(CCCNC(=O)c2cccc(Cl)c2)CC1)c1cccc(Cl)c1	43.3
CCOc1ccc(NC(=O)CN(C)C(=O)c2ccc(C)o2)cc1OCC	-1.16
Cc1ccc(-c2cc(C(=O)Nc3cccnc3)[nH]n2)c(O)c1C	3.48
CC(C)NC(=O)CCn1nc(-c2ccc(Cl)cc2)c2ccccc2c1=O	10
FC(F)(F)c1cc(-c2ccco2)nc(N2CCN(c3ccccc3)CC2)n1	-1.1
O=C(CCNC(=O)c1ccc(Br)cc1)NCc1ccco1	6.14
CC(=O)c1cccc(S(=O)(=O)NCCC(=O)O)c1	-0.2
Cc1cc(C)c2nc(NC(=O)c3ccc([N+](=O)[O-])o3)sc2c1	62.3
CN1CCN(c2ccccc2NC(=O)c2ccc([N+](=O)[O-])o2)CC1	44.3
O=C(Nc1ccccc1N1CCOCC1)c1ccc([N+](=O)[O-])o1	67.3
NS(=O)(=O)c1ccc(O)c(NC(=O)c2ccc([N+](=O)[O-])o2)c1	76.7
CCn1ncc(Br)c1C(=O)Nc1cc(C)cc(C)c1	-11
C=C1CCC2[C@](C)(CO)[C@H](O)CC[C@@]2(C)[C@@H]1/C=C/C1=CCOC1=O (stereo partly drawn)	-9.71
CC(C)c1ccc(C(C(=O)NC2CCCC2)N(C(=O)CNC(=O)c2ccco2)c2cccnc2)cc1 (stereo not drawn)	-5.98
O=C(NS(=O)(=O)Nc1ccccc1)C1=C(N2CCCC2)COC1=O	12.7
CCOC(=O)N1CCN(C(=O)CSc2nc3c([nH]c4ccccc43)c(=O)n2CCOC)CC1	-12.8
COC(=O)c1nn(-c2cccc(C)c2)c2nnc(Cc3ccc(C)cc3)c(=O)n12	-0.72
COc1ccc(NC(=O)N2CCCC2C(=O)NC2CCCC2)cc1 (stereo not drawn)	-20.1

Structure (SMILES)	inhibition [%]
COc1cccc2c1OCC(C(=O)O)C2 (stereo not drawn)	-4.89
COc1ccccc1N1CCN(C(=O)C2CC=CCC2C(=O)O)CC1 (stereo not drawn)	-0.47
CCOC(=O)C1CCN(C(=O)c2ccc3c(=O)n4c(nc3c2)CCCCC4)CC1	-14.7
O=Nc1c(-c2ccccc2)[nH]n(-c2ccccc2)c1=O	63
Cn1nc(-c2ccccc2)c(/C=N/O)c1Cl	-12.1
Cc1sc2ncnc(N3CCCCC3C)c2c1C (stereo not drawn)	32.6
CCOc1ccc(S(=O)(=O)N2CCCC(C(=O)NCc3ccccc3)C2)cc1 (stereo not drawn)	-11.6
CN(C)C=NC(=O)c1cn(-c2ccc(F)cc2)c(=O)c2ccccc12	-9.03
O=C(N/N=C/C=C\c1ccccc1)c1cnccn1	11.4
COc1ccccc1/C=C/C=N/NC(=O)c1ccccn1	70.9
O=C(N/N=C/C=C/c1ccccc1[N+](=O)[O-])c1cccnc1	-8
O=C(N/N=C/C=C\c1ccccc1[N+](=O)[O-])c1cccnc1	-10.7
O=C(N/N=C/C=C/c1ccco1)c1cnccn1	-12.5
COc1ccccc1/C=C/C=N/NC(=O)c1cnccn1	5.21
O=C(N/N=C/c1ccco1)c1ccncc1	54.4
O=C(N/N=C/C=C/c1ccccc1)c1cnccn1	15.9
COc1ccc(CNC(=O)c2ccc[nH]2)cc1	34.3
CC(=O)N1CCN(c2ccc(NC(=O)c3ccc4c(c3)OCCO4)cc2Cl)CC1	27.7
Cc1cccc(OCC(=O)OC(C)C(=O)Nc2ccc(S(=O)(=O)N3CCCCC3)cc2)c1 (stereo not drawn)	17.6
C=C(C)CSc1nnc(-c2cc(OC)c(OC)c(OC)c2)n1N	-11
COc1ccc(C2=NN(C(=O)CN3CCCC3)C(c3ccc(OC)cc3)C2)cc1 (stereo not drawn)	-5.46
O=C(N/N=C/C=C/c1ccccc1)c1ccc(Br)cc1	-16.8
O=C(O)CC/C(=N\NC(=O)c1ccncc1)c1ccccc1	37.3
CC1(C)OC(c2ccccc2)=C/C(=C/C=Nc2ccccc2)O1	14.4

Structure (SMILES)	inhibition [%]
Cc1ccccc1N=C/C=C1/C=C(c2ccccc2)OC(C)(C)O1	32.8
O=C(N/N=C/c1ccncc1)c1ccccc1	67.6
Cn1cc(C(=O)N/N=C/C=C/c2ccccc2)ccc1=O	-14.3
C/C(=N/NC(=O)c1ccncc1)c1ccccc1	49.1
C/C=C/C=N\NC(=O)c1ccncc1	57.5
CCCOc1ccc(Cc2c(O)nc(SC)[nH]c2=O)cc1	8.21
CCC1(c2ccccc2)NC(=O)N(CC(=O)NC2CCCCCC2)C1=O (stereo not drawn)	15.6
CCOC(=O)c1nn(-c2ccc(Cl)cc2C)ccc1=O	-14.1
Cc1c(C(=O)N(C)C)c2cc(Cl)ccc2n1O	8.07
Cc1ccccc1NC(=O)OCc1ccccc1	71.6
COc1ccc(C(=O)COC(=O)c2ccc(-n3cnnn3)cc2)c(OC)c1	-4.6
COc1cccc(C(=O)Nc2ccccc2F)c1	-15.1
O=C(COC(=O)/C=C/c1ccco1)NCc1ccc(Cl)cc1	44.8
COc1ccccc1C(=O)OCCN=C1NS(=O)(=O)c2ccccc21	3.36
CC(/C=N/NC(=O)c1ccncc1)=C\c1ccccc1	56.6
O=C(N/N=C/C(Br)=C/c1ccccc1)c1cccnc1	56.4
O=c1oc(-c2cccc([N+](=O)[O-])c2)nc2ccccc12	67.8
O=[N+]([O-])c1ccc(C=Nc2cccc3ccccc23)s1	68.5
COc1ccc(-c2csc3nc(-c4ccc(C)cc4)oc(=O)c23)cc1OC	2
CCOc1ccc(-c2cc(C(=O)O)c3ccccc3n2)cc1	0.34
Cc1ccc2nc(-c3ccccc3)oc(=O)c2c1	76.6
COc1ccc(/C=C/c2cc(C(=O)O)c3ccccc3n2)cc1	3.28
COc1ccc(-n2c(/C=C/c3ccc(O)cc3)nc3ccccc3c2=O)cc1	20.1
CCOc1ccc(-c2nnc(-c3ccccc3)o2)cc1	78.4

Structure (SMILES)	inhibition [%]
O=S(=O)(Cc1ccccc1)N1CCCc2ccccc21	28.1
Cc1[nH]c2ccc(C(=O)NCCCN(C)C3CCCCC3)cc2c1C	7.44
Cc1sc2nc(SCC(=O)NCCOCCO)n(C)c(=O)c2c1C	-0.17
Cc1ccc(C(=O)NCC(=O)OCn2nnc3ccccc3c2=O)cc1	4.09
Cc1nn(Cc2ccccc2)c2c1C(c1ccc(Cl)cc1)C(C#N)=C(N)O2 (stereo not drawn)	11.4
COC(=O)c1sccc1NC(=O)c1c(-c2ccccc2)noc1C	27.9
CC1CC(=O)Nc2ccccc2N1C(=O)CN1CCN(C=O)CC1 (stereo not drawn)	4.41
c1ccc(C2C3=C(Nc4ncnn42)c2ccccc2CCC3)cc1 (stereo not drawn)	9.65
CCCC(=O)C1=C(O)C(C(=O)OC)C(C)(C)CC1=NC(C)C (stereo not drawn)	-5.24
CC(C)(C)c1ccc(-n2ncc3c2CCCC3NC(=O)CCN2CCCO2)cc1 (stereo not drawn)	19.6
COc1cc(OC)cc(-c2cc3ccccc3c(=O)o2)c1	9.55
O=c1oc(-c2ccco2)nc2ccccc12	28.8
Cc1c2cnn(CC(=O)Nc3c(F)c(F)cc(F)c3F)c(=O)c2c(C)n1Cc1ccccc1F	0.29
CN(C)C(CNC(=O)CCOc1ccccc1)c1ccco1 (stereo not drawn)	13.7
Fc1ccccc1CSc1nc2ncccc2[nH]1	23.3
Cc1cc(=O)[nH]c(SC/C=C/c2ccccc2)n1	69.8
Cn1c(C(=O)N[C@@H](Cc2ccccc2)C(=O)O)cc2cc(F)ccc21	-8.03
Cc1ccc(N2C(=O)NC(NC(=O)C(C)(C)C)(C(F)(F)F)C2=O)cc1C (stereo not drawn)	-24.4
Cc1cc(C)n(-c2nc(NCCCN(C)C)c3c4c(sc3n2)CCCC4)n1	75.9
Cc1cc(C)n(-c2nc(SCC(=O)O)c3c4c(sc3n2)COC(C)(C)C4)n1	78.8
Cc1cc(C)n(-c2nc(SCCN(C)C)c3c4c(sc3n2)COC(C)(C)C4)n1	65.5
Cc1cc(C)n(-c2nc(NCC(C)O)c3c4c(sc3n2)CCCC4)n1 (stereo not drawn)	79.3
